Rows were chosen to be rich in hits. Some 5.3% of all compounds tested hit in one or more screens of this group.
HP1b chromo inh: HTS for Inhibitors of HP1-beta Chromodomain Interactions with Methylated Histone Tails; AlphaScreen HP1-beta / biotin-H3K9me3 peptide binding; Chromobox protein homolog 1 (Homo sapiens), P83916; actives 0.56% (n = 390,000); AID 540317, 2011; Potency, µM (titrated, usually from 114 µM), without a hit: at the top dose activity change, negative = inhibition, actives largely listed as inhibitors; note: potency is the fitted concentration of half-maximal effect; nearly all actives have a fitted effect of over 70% in size
Target sequence (P83916 whole entry, looked up): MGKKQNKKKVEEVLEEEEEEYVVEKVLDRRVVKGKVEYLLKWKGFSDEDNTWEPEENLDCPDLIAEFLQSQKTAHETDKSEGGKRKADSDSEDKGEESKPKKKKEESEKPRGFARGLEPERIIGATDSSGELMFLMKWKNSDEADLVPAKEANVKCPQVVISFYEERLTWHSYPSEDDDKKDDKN
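AlphaScreen: HP1-beta (50 nM) preformed 30 min with biotin-H3(1-18)K9me3 peptide (50 nM) in PBS pH 7.4, 0.01% Tween-20. Compound added for 30 min at RT, then streptavidin donor/nickel chelate acceptor beads (10 ug/mL) for 30 min.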
Six1-Eya2 inh: qHTS Assay for Inhibitors of the Six1/Eya2 Interaction | actives 0.56% (n = 360,000) | AlphaScreen GST-Six1/His-Eya2 binding, biochemical; active compounds read low | AID 651725, 2012 | activity change, % (concentration not given with the values) | Homeobox protein SIX1 (Homo sapiens) + Protein phosphatase EYA2 (Homo sapiens), …; in the data active = activity change below about -65%; inconclusive = mostly about -30% to -63%; note: % is set by controls: 0 for no effect and ±100 for the full control effect
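AlphaScreen luminescence read after one hour at 37 °C in darkness. Pin-transferred compounds met GST-Six1 and His-Eya2 protein (5X stock 250 nM/500 nM) plus glutathione donor and Ni-chelate acceptor beads (5X, 50 ug/mL).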
JMJD2A Tudor: qHTS Assay for Inhibitors of JMJD2A-Tudor Domain; Potency, µM (titrated, usually from 114 µM), inactives show at the top dose activity change, negative = inhibition, actives largely listed as inhibitors; Lysine-specific demethylase 4A (Homo sapiens), O75164; actives 4.4% (n = 390,000); AlphaScreen JMJD2A-Tudor / H3K4me3 peptide binding; note: potency is the fitted concentration of half-maximal effect; % is set by controls: 0 for no effect and ±100 for the full control effect; nearly all actives have a fitted effect of over 50% in size
CtBP-E1A blk: qHTS Assay for Inhibitors of the CtBP/E1A Interaction; CtBP / adenovirus E1A interaction (AlphaScreen); activity change, % (concentration not given with the values); actives 0.49% (n = 340,000); AlphaScreen GST-E1A/His-CtBP binding, 1536-well; active compounds read low; in the data active = activity change below about -65%; inconclusive = mostly about -30% to -63%; note: % is set by controls: 0 for no effect and ±100 for the full control effect
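Homogeneous bead-based format: GST-tagged E1A captured on glutathione donor beads, His-tagged CtBP on nickel acceptor beads; compounds precede bead addition by 2 h at 37 °C.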
TDP1 block: qHTS Assay for Inhibitors of Tyrosyl-DNA Phosphodiesterase (TDP1); Tyrosyl-DNA phosphodiesterase 1 (Homo sapiens), Q9NUW8; recombinant TDP1, AlphaScreen DNA substrate cleavage; Potency, µM (doses to about 130 µM), for inactives: top-dose activity change, negative = inhibition, most hits filed as inhibitors; actives 0.28% (n = 350,000); note: potency is the fitted concentration of half-maximal effect; % is set by controls: 0 for no effect and ±100 for the full control effect; nearly all actives have a fitted effect of over 40% in size
Target sequence (Q9NUW8 whole entry, looked up): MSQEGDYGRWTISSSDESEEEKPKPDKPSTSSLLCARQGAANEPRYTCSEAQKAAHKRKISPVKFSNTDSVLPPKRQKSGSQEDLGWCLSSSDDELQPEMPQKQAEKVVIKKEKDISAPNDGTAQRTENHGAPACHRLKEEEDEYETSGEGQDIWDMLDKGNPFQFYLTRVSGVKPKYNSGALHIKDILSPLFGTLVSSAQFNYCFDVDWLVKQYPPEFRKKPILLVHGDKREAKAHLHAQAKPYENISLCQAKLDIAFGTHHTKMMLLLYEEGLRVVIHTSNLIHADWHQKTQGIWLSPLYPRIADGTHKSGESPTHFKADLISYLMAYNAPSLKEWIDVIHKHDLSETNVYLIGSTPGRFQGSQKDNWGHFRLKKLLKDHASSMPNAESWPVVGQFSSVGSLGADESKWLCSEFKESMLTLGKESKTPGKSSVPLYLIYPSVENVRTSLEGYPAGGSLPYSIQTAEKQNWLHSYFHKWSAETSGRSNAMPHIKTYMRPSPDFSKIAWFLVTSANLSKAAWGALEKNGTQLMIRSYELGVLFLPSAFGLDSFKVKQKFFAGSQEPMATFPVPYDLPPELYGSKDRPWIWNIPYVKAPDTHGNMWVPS
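Recombinant human Tdp1 (E. coli-expressed, 1 nM final) preincubated with compounds 15 min at room temperature, then 5'-biotin/3'-phosphotyrosine-FITC DNA substrate (15 nM final) added for 5 min. AlphaScreen beads (10 ug/ml final) added 10 min; cleavage lowers signal.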
BAZ2B inh: qHTS Assay for Inhibitors of BAZ2B; Bromodomain adjacent to zinc finger domain protein 2B (Homo sapiens), Q9UIF8; AlphaScreen BAZ2B-H3K14Ac peptide displacement; Potency, µM (titrated, usually from 114 µM), without a hit: top-dose activity change, negative = inhibition, usual class: inhibitors; actives 4.4% (n = 360,000); note: potency is the fitted concentration of half-maximal effect; % is set by controls: 0 for no effect and ±100 for the full control effect; nearly all actives have a fitted effect of over 60% in size
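Multi-concentration screen (max 110 uM) measuring displacement of acetylated histone H3 peptide from BAZ2B by AlphaScreen, using 50 nM protein, 50 nM peptide and 10 ug/mL streptavidin donor plus Ni-chelate acceptor beads.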
Active calls of the source: *; ? = inconclusive; · = no result given; [ ] = remark or other dose. Unless noted, calls come from the whole dose curve; as a rule, active = well fitted inhibition curve with a large enough effect; inconclusive = small, poorly fitted or top-dose-only effect; inactive = no such curve, though single readings can be large or run the other way.

SMILES | HP1b chromo inh | Six1-Eya2 inh | JMJD2A Tudor | CtBP-E1A blk | TDP1 block | BAZ2B inh
CCc1cccc(NC(=O)CCn2nc(C)cc2C)c1 | 23.5% | · | -10.0% | · | 0.6% | -12.7%
CCCOCc1cc(CN2CCN(c3ccccc3OC)CC2)c(O)c2ncccc12 | -14.1% | · | 20µM* | · | 12.7% | 4.47µM*
CN(C)c1ccc(CNc2nc(-c3ccccc3)nn2S(C)(=O)=O)cc1 | ? | ? | 56.2µM* | ? | 9.9% | 35.5µM*
CC(C)c1ccc(OCc2ccc(C(=O)O)o2)cc1 | -6.6% | -7.6 | -23.4% | 2.3 | -9.6% | 79.4µM*
C#CCOc1ccc(Cl)cc1/C=C1/C(=O)ON=C1C | 14.6% | 3.6 | 35.5µM* | 10.1 | · | ?
Oc1cccc(CN2CCCCC2)c1 | 18.7% | 10.3 | -5.9% | -4.3 | -2.6% | 8.1%
O=C(O)Cc1ccc(N=Nc2c(O)c(C(=O)O)cc3ccccc23)cc1 | 50.1µM* | ? | 56.2µM* | -11.0 | 1.3% | 28.2µM*
COC(=O)CSc1nc2sc3c(c2c(=O)n1-c1ccccc1C)CC(C)(C)OC3 | 37.2% | · | -20.4% | · | · | -0.8%
CC(=O)N1CCN(c2ccc(Nc3ncnc4c3oc3ccccc34)cc2)CC1 | 2.9% | -15.3 | -27.1% | -8.4 | -2.1% | ?
CCOC(=O)c1c(-c2ccc(-c3ccccc3)cc2)csc1NC(=O)CCN1CCOCC1 | -13.8% | -9.3 | ? | -7.3 | 2.6% | -32.2%
C=CCN1CCN(C(c2ccccc2)c2nnnn2CCC(C)C)CC1 (stereo not drawn) | 50.8% | 12.4 | 3.16µM* | -5.2 | 11.5% | ?
NCCCC[C@H]1NC(=O)[C@H](CCC(=O)O)NC(=O)c2cc([N+](=O)[O-])cc(I)c2OCC[C@@H](C(N)=O)NC1=O | -22.8% | ? | 50.1µM* | -16.8 | 2.6% | -37.6%
CCn1c(=O)c(C(=O)CN2CCN(S(=O)(=O)c3ccccc3)CC2)c(N)n(Cc2ccccc2)c1=O | 2.0% | -3.7 | ? | -1.4 | 0.0% | -12.6%
CC(C)c1cc2c(c(O)c1O)[C@@]13CCCC(C)(C)C1CC2OC3=O (stereo partly drawn) | ? | -6.5 | 39.8µM* | -4.1 | · | -38.4%
CSC1=NS(=O)(=O)c2c(C)nn(C)c2S1 | 12.6µM* | 3.1 | 4.47µM* | 9.1 | 8.7% | 50.1µM*
Cc1ccc(S(=O)(=O)C(CNC(=O)C(=O)NCCc2ccccc2)c2cccs2)cc1 (stereo not drawn) | 33.4% | · | -14.3% | · | 2.6% | -7.6%
Cc1cc(SCC(=O)N/N=C/c2ccc(O)c(O)c2)nc2ccccc12 | ? | -6.6 | ? | -13.0 | · | 44.7µM*
CCSc1nc2n(n1)C(c1ccc(C(=O)O)cc1)C(C(=O)Nc1ccccc1C)=C(C)N2 (stereo not drawn) | 50.8% | · | -15.3% | · | -4.4% | -13.7%
O=C(Nc1cc(Cl)ccc1Cl)c1ccco1 | 34.7% | 3.1 | 2.7% | 3.4 | · | -0.8%
CC(C)CC(=O)NC(c1cccs1)c1ccc2cccnc2c1O (stereo not drawn) | 27.0% | -81.3* | 50.1µM* | -88.5* | -5.6% | -0.5%
O=C(CN1C(=O)/C(=C/c2ccc(C(F)(F)F)cc2)Sc2ccccc21)NCCCN1CCOCC1 | 22.4% | -2.3 | -19.3% | 0.1 | 3.7% | -29.1%
O=C1O/C(=C/c2ccccc2)c2ccccc21 | 285.3% | 24.3 | 137.1% | 23.0 | ? | 148.7%
CC(NCC1(N2CCOCC2)CCCCC1)C(=O)N1CCc2ccccc21 (stereo not drawn) | ? | 4.4 | 2.82µM* | 5.8 | -2.6% | 39.8µM*
COc1ccc(N2C(=O)C(Cl)=C(Nc3ccccc3O)C2=O)cc1 | 28.2µM* | 10.5 | 44.7µM* | -3.2 | 9.3% | ?
O=C(O)Cc1nnc(-c2cc3ccccc3[nH]2)s1 | · | · | -33.6% | · | 0.2% | ·
SMILES | HP1b chromo inh | Six1-Eya2 inh | JMJD2A Tudor | CtBP-E1A blk | TDP1 block | BAZ2B inh
CC(=O)c1sc(NC(=O)CCNC(=O)c2ccco2)nc1-c1ccccc1 | 13.1% | -5.4 | -18.2% | -10.2 | 1.4% | ?
O=C(N/N=C/c1ccc([N+](=O)[O-])cc1)c1ccc2nc[nH]c2c1 | -5.0% | -5.3 | -6.9%[11.4 µM] | -0.9 | 2.0% | -1.3%
CC1CC(C)CN(CCCSc2ccccc2)C1 (stereo not drawn) | ? | 12.5 | 28.2µM* | 5.9 | -2.6% | ?
Cc1sc(N/N=C/c2cccnc2)nc1-c1ccccc1 | -6.8% | -15.5 | 50.1µM* | -14.1 | -1.9% | ?
CCN(CC)C(=O)C1=C(C)Nc2nc3ccccc3n2C1c1cccc(Cl)c1 (stereo not drawn) | 24.7% | · | -16.0% | · | 0.9% | 0.5%
COc1cc(/C=N/Nc2nn3cnnc3c3ccccc23)ccc1O | 25.0% | -88.7* | -25.6% | -89.5* | 5.9% | ?
COc1ccc(-n2c(O)c(/C=N/NS(=O)(=O)c3cc(C)ccc3C)c3ccccc3c2=O)cc1OC | -26.3% | -13.1 | 50.1µM* | -0.7 | 9.1% | 44.7µM*
COc1ccc(CC(=O)NCC(c2cccs2)S(=O)(=O)c2ccc(Cl)cc2)cc1 (stereo not drawn) | 10µM* | · | 17.8µM* | · | ? | ?
CC(=O)Nc1ccc(-c2nnc(SCC(=O)c3ccc4c(c3)Cc3ccccc3-4)n2C)cc1 | 4.7% | -4.0 | 35.5µM* | 3.8 | 5.3% | 1.4%
CN1CCN(c2ccc(S(=O)(=O)N3CCCCC3)cc2NC(=O)/C=C/c2ccc(Cl)c([N+](=O)[O-])c2)CC1 | ? | -26.3 | 44.7µM* | -13.9 | 8.5% | ?
CCOc1ccc(C(=O)NCCc2sc3nc(-c4ccc(Cl)cc4)nn3c2C)cc1OCC | 30.3% | · | -12.3% | · | -2.6% | -18.8%
CCn1c2ccccc2c2cc(NC(=O)CSc3nnc(-c4cccc(OC)c4)n3N)ccc21 | 2.5% | -3.1 | -6.3% | -9.4 | 2.6% | 11.7%
COc1ccc(-c2cn3nc(N4CCC(C(=O)NCc5ccccc5F)CC4)sc3n2)cc1 | 14.6% | · | -9.9% | · | -6.2% | 3.3%
C=CCOc1ccc(CN(C)CC(=O)Nc2ccc3c(c2)CCC3)cc1 | -20.0% | -1.0 | 14.1µM* | 1.2 | -2.4% | 50.1µM*
